About 79,000 compounds went through this panel and 15% of them were active in at least one assay; those are over-represented in the sample as a whole. The source made the active and inactive calls. Rule as the data show it: active = growth inhibition above about 70%; inactive = the rest.
Experiments:
[1] = NCI Yeast Anticancer Drug Screen. Data for the wt1 strain (AID 149);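 also: 0% = growth of vehicle-treated wt1 cultures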; details: S. cerevisiae wt1 strain (SPY 50644) growth inhibition, hits give high values
In short: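 Vehicle-normalised growth inhibition; strain wt1; compound exposure.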

[2] = NCI Yeast Anticancer Drug Screen. Data for the rad50EPP+ strain (AID 151);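 also: 0% = growth of vehicle-treated control cultures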; details: S. cerevisiae rad50 mutant strain, hits give high values
In short: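 One strain with a rad50 alteration (rad50EPP+) was compound-treated, its growth then compared to that of vehicle controls.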

[3] = NCI Yeast Anticancer Drug Screen. Data for the mgt1 strain (AID 153); details: S. cerevisiae mgt1 mutant growth inhibition, hits give high values
In short: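 After exposure of the mgt1 yeast mutant to compound, growth was measured and reported as inhibition compared with vehicle controls.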

[4] = NCI Yeast Anticancer Drug Screen. Data for the rad50 strain (AID 155);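 also: 0% = growth of vehicle-only cultures of the same strain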; details: S. cerevisiae rad50 strain growth inhibition, hits give high values
In short: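 A DNA repair-deficient yeast mutant serves as the test organism; compound-induced growth inhibition is calculated against vehicle-treated cells.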

[5] = NCI Yeast Anticancer Drug Screen. Data for the mec2-1 strain (AID 157); details: S. cerevisiae mec2-1 strain, hits give high values
In short: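 Test agents were screened against the mec2-1 yeast strain, with defined DNA repair or cell cycle alteration. Growth was scored as inhibition against vehicle-only controls.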

[6] = NCI Yeast Anticancer Drug Screen. Data for the rad14 strain (AID 159);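 also: 0% = growth of vehicle-treated control cultures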; details: S. cerevisiae rad14 strain growth inhibition, hits give high values
In short: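 Vehicle-treated cultures served as the baseline for growth inhibition of a DNA repair-mutant yeast strain exposed to each compound.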

[7] = NCI Yeast Anticancer Drug Screen. Data for the sgs1 mgt1 strain (AID 161);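 also: 0% = growth of cultures given vehicle only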; details: S. cerevisiae sgs1 mgt1 strain, hits give high values
In short: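 Read-out: growth inhibition vs vehicle controls. Cells: mutant yeast strain deficient in DNA damage repair.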

[8] = NCI Yeast Anticancer Drug Screen. Data for the CLN2oe strain (AID 163);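 also: 0% = growth of vehicle-only control cultures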; details: S. cerevisiae CLN2oe strain, hits give high values
In short: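 Here, growth inhibition in a cell-cycle-altered yeast strain after compound exposure was quantified against vehicle control growth.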

[9] = NCI Yeast Anticancer Drug Screen. Data for the cln2 rad14 strain (AID 165);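 also: 0% = growth equal to vehicle treated cultures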; details: S. cerevisiae cln2 rad14 strain, hits give high values
In short: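 Growth of compound-exposed yeast (cln2 rad14 genotype) measured and expressed as inhibition relative to vehicle.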

[10] = NCI Yeast Anticancer Drug Screen. Data for the bub3 strain (AID 167); details: S. cerevisiae bub3 mutant strain, hits give high values
In short: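 Inhibition values come from growth of compound-treated mutant yeast normalised to vehicle-treated controls.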

[11] = NCI Yeast Anticancer Drug Screen. Data for the wt2 strain (AID 169);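 also: 0% = growth of vehicle-treated yeast cultures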; details: S. cerevisiae wt2 strain growth inhibition, hits give high values
In short: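 Genetically defined yeast strains from a DNA-repair/cell-cycle panel were used. Compound-exposed yeast growth was measured, and the inhibition was calculated relative to vehicle treatment.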

[12] = NCI Yeast Anticancer Drug Screen. Data for the mlh1 strain (AID 171);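 also: 0% = growth of vehicle-treated control cultures of the same strain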; details: S. cerevisiae mlh1 strain growth inhibition, hits give high values
In short: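 Here the genetically defined yeast mutant is grown with each compound, and the extent to which its growth falls below that of vehicle-exposed cells is reported.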

[13] = NCI Yeast Anticancer Drug Screen. Data for the sgs1 strain (AID 173);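 also: 0% = growth of vehicle-only control cultures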; details: S. cerevisiae sgs1 mutant, hits give high values
In short: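 Relative growth inhibition, referenced to vehicle, was determined in a yeast strain with a defined alteration affecting DNA damage repair or cell cycle control after compound exposure.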

[14] = NCI Yeast Anticancer Drug Screen. Data for the mlh1 rad18 strain (AID 175); details: S. cerevisiae mlh1 rad18 strain growth inhibition, hits give high values
In short: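 In this whole-cell yeast screen, a strain with altered DNA damage repair is challenged with compound, and its growth is measured against matched vehicle-treated controls.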

[15] = NCI Yeast Anticancer Drug Screen. Data for the rad18 strain (AID 177); details: S. cerevisiae rad18 mutant growth inhibition, hits give high values
In short: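 Screen uses a yeast strain with a defined lesion in DNA damage repair; compound effect is read as loss of growth compared to untreated vehicle cultures.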

[16] = at 5.0 µM (retest, dose inferred, filed as 0.5)
[17] = at 50.0 µM (retest, dose inferred, filed as 5.0)

Measured: growth inhibition

CC[C@@]1(OC(=O)CN(C)C)C(=O)OCc2c1cc1n(c2=O)Cc2cc3ccccc3nc2-1
active: [1]; at 33.0 µM 85% | [1]; at 100.0 µM 93% | [2]; at 3.7 µM 79% | [2]; at 11.0 µM 92% | [2]; at 33.0 µM 95% | [2]; at 100.0 µM 97% | [3]; at 33.0 µM 90% | [3]; at 100.0 µM 97% | [4]; at 1.2 µM 81% | [4]; at 3.7 µM 95% | [4]; [16] 95% | [4]; at 11.0 µM 96% | [4]; at 33.0 µM 96% | [4]; [17] 97% | [4]; at 50.0 µM 96.8% | [4]; at 100.0 µM 97% | [5]; at 11.0 µM 89% | [5]; at 33.0 µM 94% | [5]; [17] 96% | [5]; at 50.0 µM 99% | [5]; at 100.0 µM 97% | [6]; at 33.0 µM 87% | [6]; at 100.0 µM 95% | [7]; [17] 95% | [7]; at 50.0 µM 93.6% | [8]; at 33.0 µM 73% | [8]; at 100.0 µM 87% | [9]; [17] 89% | [9]; at 50.0 µM 79.8% | [10]; at 33.0 µM 90% | [10]; [17] 93% | [10]; at 50.0 µM 93.7% | [10]; at 100.0 µM 96% | [11]; at 33.0 µM 84% | [11]; at 100.0 µM 93% | [12]; at 33.0 µM 90% | [12]; at 100.0 µM 96% | [13]; at 11.0 µM 82% | [13]; at 33.0 µM 94% | [13]; at 100.0 µM 96% | [14]; [17] 94% | [14]; at 50.0 µM 97.2% | [15]; at 33.0 µM 92% | [15]; at 100.0 µM 96%
inactive: [1]; at 1.2 µM -1% | [1]; at 3.7 µM 1% | [1]; at 11.0 µM 23% | [2]; at 1.2 µM 42% | [3]; at 1.2 µM -1% | [3]; at 3.7 µM 1% | [3]; at 11.0 µM 32% | [5]; at 1.2 µM 2% | [5]; at 3.7 µM 23% | [5]; [16] 53% | [6]; at 1.2 µM 2% | [6]; at 3.7 µM 8% | [6]; at 11.0 µM 44% | [7]; [16] 38% | [8]; at 1.2 µM -7% | [8]; at 3.7 µM 2% | [8]; at 11.0 µM 31% | [9]; [16] 15% | [10]; at 1.2 µM -7% | [10]; at 3.7 µM -9% | [10]; [16] -3% | [10]; at 11.0 µM 41% | [11]; at 1.2 µM -1% | [11]; at 3.7 µM 10% | [11]; at 11.0 µM 28% | [12]; at 1.2 µM 0% | [12]; at 3.7 µM 2% | [12]; at 11.0 µM 42% | [13]; at 1.2 µM 6% | [13]; at 3.7 µM 28% | [14]; [16] 36% | [15]; at 1.2 µM 1% | [15]; at 3.7 µM 12% | [15]; at 11.0 µM 60%

From PubChem BioAssay (NCI)
